# GLD-1 RNA inh – GLD-1-TGE RNA interaction inhibition (C. elegans); 320,000 compounds, 0.44% hits; inhibition, % at 5.96 µM; purified GLD-1 + fluorescein TGE RNA, fluorescence polarization;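 active = percent inhibition above a per-plate cutoff, the plate mean of test compounds plus 3 SD, cut at about 30% in these data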;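 note: 0% = DMSO wells with GLD-1 and probe and 100% = wells lacking GLD-1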
# Bcl-xL primary – inhibitors of human Bcl-xL. inhibition, % at 10.9 µM. GST-Bcl-xL / FITC-Bim BH3 peptide fluorescence polarization. 320,000 compounds, 0.7% hits. AID 2129;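 active = inhibition above the mean of all tested compounds plus 3 SD, cutoff set per campaign, cut at about 30% in these data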;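 note: 0% = DMSO wells and 100% = unlabeled Bim-BH3 peptide competitor; inhibitors lower millipolarization by displacing the labeled peptide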
# Target sequence (Q07817 whole entry, looked up): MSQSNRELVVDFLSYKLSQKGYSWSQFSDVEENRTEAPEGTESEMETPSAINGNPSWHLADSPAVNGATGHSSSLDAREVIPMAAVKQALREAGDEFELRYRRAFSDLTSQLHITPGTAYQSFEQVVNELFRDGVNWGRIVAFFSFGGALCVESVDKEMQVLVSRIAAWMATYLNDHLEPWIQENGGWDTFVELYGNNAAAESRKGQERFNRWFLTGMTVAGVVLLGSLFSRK
# cardiac RTF act – increases calcium sensitivity of human cardiac regulated thin filaments; P19429+P45379; IANBD-labeled TnC RTF fluorescence at EC20 calcium; 0% EC20 calcium, 100% full calcium; activation, % at 7.2 µM; 340,000 compounds, 0.24% hits;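 active = activation above the mean over all tested compounds plus 3 SD, cut at about 30% in these data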;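 note: rise in fluorescence read as greater calcium sensitivity of cardiac thin filaments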
# E coli Lon inh – inhibitors of E. coli Lon protease; 360,000 compounds, 0.42% hits; purified E. coli Lon protease, fluorescence polarization; P0A9M0; inhibition, % at 7.94 µM; in the data active = inhibition above about 13%, passing the limit was not always enough;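 note: 0% = enzyme with probe and DMSO and 100% = no enzyme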
# Cardiac RTF inh – cardiac RTF calcium desensitization; P19429+P45379; IANBD-labeled cardiac RTF, Ca2+ fluorescence; inhibition, % at 7.15 µM; 340,000 compounds, 0.12% hits;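 active = inhibition above the mean inhibition of all tested compounds plus 3 SD, cut at about 17% in these data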;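 note: assay run at fixed EC70 calcium of 1.6 mM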
# An asterisk follows results filed as active; i = inactive; nt = no result shown; + = active, no number. Compounds with a hit are over-represented: about 1.2% of the library has one in this group of screens.
SMILES,GLD-1 RNA inh,Bcl-xL primary,cardiac RTF act,E coli Lon inh,Cardiac RTF inh
O=C(CSc1ccc(C(F)(F)F)cc1[N+](=O)[O-])Nc1ccccc1,-6,-3,0,37*,-2
CCCCC1=CC2=CC(=O)C(C)(OC(=O)CC)C(=O)C2=CO1 (stereo not given),37*,18,-3,-10,-24
COc1ccc(NC(=O)Nc2c(O)ccc3ccccc23)cc1,-3,30*,9,5,-1
C/C(=C\C=C(C#N)C#N)c1cc(C#N)c(N)o1,nt,nt,149*,-64,-195
CNc1ncnc2c1ncn2[C@@H]1O[C@H](CO)[C@@H](O)[C@H]1O,0,6,8,0,-8
C=CCn1c(SCC(=O)Nc2cc(C)on2)nnc1-c1ccncc1,nt,nt,nt,-15,nt
Cn1c(NC(=O)/C=C/c2ccco2)cc(=O)n(C)c1=O,5,12,0,2,-37
CCN(CC)c1ccc(/C=C2/SC(=O)N(C(C)C)C2=O)o1,nt,nt,155*,-172,-114
Cn1c(N)nc2nc(CCc3ccccc3)c(=O)[nH]c2c1=O,30,40*,6,12,-27
COc1ccc2c(c1)CCN1C2CCN2C(=O)CCC21 (stereo not given),21,45*,9,4,-20
CCN(CC)c1ccc2cc(NC(=O)CCC(=O)O)c(=O)oc2c1,75*,103*,70*,24,-65
Cc1cc2nc3ccc(N(C)C)cc3nc2cc1N,41*,120*,9,21,-18
Cc1cc(C=C2C(=O)c3ccccc3C2=O)c(C)n1C,26,51*,-2,4,5
CCSc1nnc(-c2sc3nnc(-c4ccccc4)c(-c4ccccc4)c3c2N)o1,-31,15,83*,-70,-31
O=C(COC(=O)c1ccccc1O)Nc1ncc(Cl)cc1Cl,10,36*,-3,-15,1
CCN(CC)S(=O)(=O)c1ccc(NC(=O)CSc2ncnc3ccccc23)cc1,4,3,1,-5,-5
CC1(C)CC(=O)C2=C(C1)OC(N)=C(C#N)C2c1ccccc1[N+](=O)[O-] (stereo not given),119*,165*,14,22,-16
CN1CCN(/N=C/c2c3ccccc3c(Cl)c3ccccc23)CC1,77*,111*,9,2,0
C[C@H](CO)N1C[C@H](C)[C@@H](CN(C)S(=O)(=O)c2ccccc2)Oc2c(NC(=O)c3ccncc3)cccc2C1=O,6,nt,-1,-10,1
Nc1c(C(=O)Nc2nccs2)sc2nc(-c3cccs3)cc(C(F)(F)F)c12,20,31*,29,-104,-31
CCC(C)N1C(=O)/C(=C/c2c(NCCCOC(C)C)nc3c(C)cccn3c2=O)SC1=S (stereo not given),-85,-60,133*,-241,-37
Nc1nc2nonc2nc1N1CCCCC1,9,34*,1,1,-8
CC(=O)c1cccc(S(=O)(=O)N2CCn3cccc3C2C)c1 (stereo not given),17,33*,3,-4,-6
CN(C)CCNc1ccc2nnn3c4ccc(O)cc4c(=O)c1c23,nt,nt,-1,7,-3
CCN(CC)CCN(C)c1ccc(N2C(=O)C3CC=CCC3C2=O)cc1[N+](=O)[O-] (stereo not given),0,6,1,-3,-8
SMILES,GLD-1 RNA inh,Bcl-xL primary,cardiac RTF act,E coli Lon inh,Cardiac RTF inh
COc1ccccc1Nc1cc2cc(Br)ccc2c(=O)[nH]1,2,7,0,-48,-5
Cc1ccccc1N=Nc1c(O)[nH]c2ccccc12,-12,4,nt,-2,nt
CCOC(=O)c1sc(-c2cccc(C(F)(F)F)c2)nc1O,8,9,2,0,0
CN(Cc1ccco1)c1ncnc2ccc(-c3ccoc3)cc12,-4,3,6,-11,3
CC(=O)Nc1cccc(C(=O)OC2CCOC2=O)c1 (stereo not given),2,-2,-3,1,-10
CCn1cc(C(=O)NCCCOC)c(=O)c2cc(S(=O)(=O)N3CCC(C)CC3)ccc21,-3,4,-9,-9,1
CN1CCN(C(=S)c2ccc(Br)cc2)CC1,5,5,-5,4,-3
CN(C)c1ccc2c3c(cccc13)C(=O)N(c1ccccc1)C2=O,69*,81*,nt,nt,nt
O=C(Nc1ccc2c(c1)OCCO2)c1cccc(Cl)c1Cl,0,7,39*,4,1
Cc1cccc(NC(=O)CSc2ccc(-c3ccc4c(c3)OCO4)nn2)c1C,-1,2,2,-5,2
Cc1ccc(S(=O)(=O)/N=C2/NC(=O)/C(=C/c3ccc(Br)o3)S2)cc1,1,13,6,-43,11
Cc1cc(O)cc2c1C(=O)/C(=C/c1ccco1)O2,50*,63*,14,-26,-19
CCNC(=O)N1c2ccc(OCC)cc2C(C)=CC1(C)C,68*,48*,3,14,-6
Cc1ccc(S(=O)(=O)N2CCN(C(=O)COC(=O)CCOc3cc(C)ccc3C)CC2)c(C)c1,nt,nt,-2,3,-3
CCN1CCN(Cc2c(O)ccc3c(=O)c(-c4ccccc4OC)coc23)CC1,5,1,3,0,-2
Oc1ccccc1N=Cc1c(O)ccc2oc3c(c12)CCCC3,38*,14,1,-16,-19
Cc1cc(Br)cn2c(Cc3ccccc3)c(C3CCCCC3)nc12,nt,nt,nt,-9,nt
COc1cc([N+](=O)[O-])cc(/C=C2/SC(=S)N(Cc3ccccc3)C2=O)c1O,0,49*,-1,-30,-5
NC(CO)C(=O)NNCc1ccc(O)c(O)c1O (stereo not given),22,36*,2,24,-12
c1ccc(N2CCN(c3nc4ccccc4n4nnnc34)CC2)cc1,12,51*,10,-6,-10
O=C(c1ccc(N2CCCC2)c([N+](=O)[O-])c1)N1CCc2ccccc2C1,8,7,-17,-12,-12
CN(Cc1ccccc1)C(=O)c1cccc(NC(=O)c2ccco2)c1,0,1,2,3,-5
CCN(CC)c1ccc2cc(C(N)=O)c(=O)oc2c1,-55,-15,15,-92,-11
NC(=O)c1cc2ccc(O)cc2oc1=NCc1ccccc1,95*,129*,60*,-8,-67
O=C1NC(=S)S/C1=C\c1ccc(SCc2ccco2)o1,13,66*,-30,7,50*
O=C(CCNS(=O)(=O)c1ccc(Cl)cc1)N1CCN(c2ccccn2)CC1,8,6,-3,8,7
S=C(NCCc1ccccc1)N/N=C/c1ccc(Cl)cc1,4,1,0,-2,1
CCOc1cccc(=O)c2c(C)n(-c3ccc(C(=O)O)cc3)c(C)c12,29,59*,-1,-1,-4
CCN(CC)C(=O)CSc1nc2c(sc(=S)n2-c2ccccc2)c(=O)n1Cc1ccco1,-1,50*,4,0,-7

# Assay outcomes: PubChem BioAssay, The Scripps Research Institute Molecular Screening Center
